{"source": "PubChem BioAssay (EPA / NIEHS)", "note": "Records with an inconclusive call do not appear. Calls of active or inactive are those of the source. The calls were made as follows: active = hit-call score of the fitted dose curve at least 0.9, where 1 is the maximum; inconclusive = response in the unintended direction; inactive = score below 0.9.", "data": [{"test": "ATG_M_32_TRANS: Attagene TRANS-FACTORIAL HepG2 Assay for M32 Transcription Factor (Internal Marker) (AID 2282984)", "settings": "HepG2 Attagene TRANS M32 internal marker reporter", "procedure": "ATG_TRANS is a cell-based, multiplexed-readout assay that uses HepG2, a human liver cell line, with measurements taken at 24 hours after chemical dosing in a 24-well plate.ATG_M_32_TRANS is one of 30 assay component(s) measured or calculated from the ATG_TRANS assay. It is designed to make measurements of mRNA induction, a form of inducible reporter, as detected with fluorescence intensity signals by Reverse transcription polymerase chain reaction (RT-PCR) and Capillary electrophoresis technology.Data from the assay component ATG_M_32_TRANS was analyzed into 1 assay endpoint. This assay endpoint, ATG_M_32_TRANS, was analyzed in the positive analysis fitting direction relative to DMSO as the negative control and baseline of activity. Using a type of inducible reporter, measures of mRNA for gain-of-signal activity can be used to understand the background control at the transcription factor-level as they relate to the gene . Furthermore, this assay endpoint can be referred to as a secondary readout, because this assay has produced multiple assay endpoints where this one serves a background control function. To generalize the intended target to other relatable targets, this assay endpoint is annotated to the background measurement intended target family, where the subfamily is internal marker.\nHuman liver HepG2 cells are transiently transfected with multiple reporter transcription units (MRTUs) in 6-well plates using FuGene 6 reagent (Roche; 3 ml FuGene/1 mg DNA). The MRTU constructs are regulated by a cis-regulating element (promoter). […] A major difference between the CIS and TRANS system is that in CIS activities of endogenous TFs are measured, whereas the TRANS assay evaluates changes in activities of exogenous, chimeric NR-Gal4 proteins. […] At the end of 24 hour incubation, total RNA was isolated using TriZol reagent (Invitrogen). The isolated RNA is then reverse-transcribed using oligo(dT) primer and Mo-MLV reverse transcriptase (Invitrogen) with DNAse I (Ambion) treatment for 30 min. The one-tenth of the produced cDNA was amplified by PCR using Taq DNA polymerase (Invitrogen) and two reporter sequence-specific primers. The PCR products were fluorescently labeled by primer extension with 6-arboxyfluorescein (6-FAM) 5'-labeled reporter sequence-specific primer (2 min at 95 C, 20 s at 68 C and 10 min at 72 C) and these products were digested with 5U of HpaI (New England Biolabs) for 2h at 37 C. The fragments were purified using Qiaquick PCR columns (Qiagen), analyzed on an ABI 3130xL genetic analyzer (Applied Biosystems) with peak positions identified by using a set of X-rhodamine (ROX)-labeled MapMarker1000 molecular weight standards (BioVentures). The raw capillary electrophoresis data was processed using Attagraph software (Attagene).", "values": [{"smiles": "O=[N+]([O-])C=Cc1ccccc1", "outcome": "inactive"}, {"smiles": "BrCBr", "outcome": "inactive"}, {"smiles": "c1cc(OCC2CO2)ccc1Cc1ccc(OCC2CO2)cc1", "note": "(stereo not given)", "outcome": "inactive"}, {"smiles": "CCCCOC(=O)CCC(=O)OCCCC", "outcome": "inactive"}, {"smiles": "Cc1ccc(N(SC(F)(Cl)Cl)S(=O)(=O)N(C)C)cc1", "outcome": "inactive"}, {"smiles": "CC(Cc1ccc(C(C)(C)C)cc1)CN1C[C@@H](C)O[C@@H](C)C1", "note": "(stereo not given in full)", "outcome": "inactive"}, {"smiles": "CC(C)[C@@H](C(=O)O[C@@H](C#N)c1cccc(Oc2ccccc2)c1)c1ccc(Cl)cc1", "outcome": "inactive"}, {"smiles": "C=CC(=O)OCC(CC)CCCC", "note": "(stereo not given)", "outcome": "inactive"}, {"smiles": "COc1cc(OC)nc(Oc2cccc(Oc3nc(OC)cc(OC)n3)c2C(=O)O)n1", "outcome": "inactive"}, {"smiles": "CC=Cc1ccc2c(c1)OCO2", "outcome": "inactive"}, {"smiles": "O=C(O)CCl", "outcome": "inactive"}, {"smiles": "[CH3][Sn]([CH3])([Cl])[Cl]", "outcome": "inactive"}, {"smiles": "Nc1ccc(-c2ccc(N)c(N)c2)cc1N", "outcome": "inactive"}, {"smiles": "CCC(=O)c1ccc(Cl)cc1", "outcome": "inactive"}, {"smiles": "Nc1cc(Cl)cc(Cl)c1", "outcome": "inactive"}, {"smiles": "CC1CCCC1.[C-]#[O+].[C-]#[O+].[C-]#[O+].[Mn]", "outcome": "inactive"}, {"smiles": "COc1ccc(CO)cc1", "outcome": "inactive"}, {"smiles": "C=CC(=O)OC", "outcome": "inactive"}, {"smiles": "CCCCCCCCCCCCCCCC[N+](C)(C)C", "outcome": "inactive"}, {"smiles": "CCOC(=O)N(C)N=O", "outcome": "inactive"}, {"smiles": "[N-]=[N+]=CC(=O)OC[C@H](N)C(=O)O", "outcome": "inactive"}, {"smiles": "O=[N+]([O-])c1ccc(Cl)cc1", "outcome": "inactive"}, {"smiles": "CC(C)(O)C#N", "outcome": "inactive"}, {"smiles": "CCOP(O)OCC", "outcome": "inactive"}, {"smiles": "CC(C)C(=O)Cl", "outcome": "inactive"}, {"smiles": "O=C1C=CC(=O)C=C1", "outcome": "inactive"}, {"smiles": "O=P(O)(Oc1ccccc1)Oc1ccccc1", "outcome": "inactive"}, {"smiles": "CCc1cccc(C)c1N(C(=O)CCl)[C@@H](C)COC", "outcome": "inactive"}, {"smiles": "CC(C)(c1cc(Cl)c(O)c(Cl)c1)c1cc(Cl)c(O)c(Cl)c1", "outcome": "inactive"}, {"smiles": "Oc1ccc(Cl)cc1", "outcome": "inactive"}, {"smiles": "CN(C)C(=O)C(c1ccccc1)c1ccccc1", "outcome": "inactive"}, {"smiles": "CC(C)(Cl)Cl", "outcome": "inactive"}, {"smiles": "CC(C)COP(=O)(OCC(C)C)OCC(C)C", "outcome": "inactive"}, {"smiles": "CN1C[C@H](C(=O)N[C@]2(C)O[C@@]3(O)[C@@H]4CCCN4C(=O)[C@H](Cc4ccccc4)N3C2=O)C=C2c3cccc4[nH]cc(c34)C[C@H]21", "outcome": "inactive"}, {"smiles": "CN1C(=O)CCS(=O)(=O)C1c1ccc(Cl)cc1", "note": "(stereo not given)", "outcome": "inactive"}, {"smiles": "O=S(=O)(c1ccccc1)c1ccccc1", "outcome": "inactive"}, {"smiles": "O=S(=O)(O)OOS(=O)(=O)O", "outcome": "inactive"}, {"smiles": "CN(N=O)c1ccccc1", "outcome": "inactive"}, {"smiles": "C[N+](=O)[O-]", "outcome": "inactive"}, {"smiles": "CCC(C)c1cc([N+](=O)[O-])cc([N+](=O)[O-])c1OC(=O)C=C(C)C", "note": "(stereo not given)", "outcome": "inactive"}]}]}
